Bioassay records (PubChem)
MazEF act – MazEF (E. coli) toxin RNase activation; P0AE70; FAM/BHQ RNA-DNA oligo cleavage fluorescence, 5 h; activation, % at 20 µM; 350,000 tested, 0.32% active; AID 504720; in the data active = activation above about 50%
Target sequence (P0AE70 whole entry, looked up): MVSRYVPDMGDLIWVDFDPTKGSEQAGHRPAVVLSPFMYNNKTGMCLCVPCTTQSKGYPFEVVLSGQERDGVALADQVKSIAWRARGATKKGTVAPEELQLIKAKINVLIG
BH1578 lux ind – inducers of Vibrio cholerae quorum light production without autoinducers. V. cholerae BH1578 lux reporter, luminescence, 6 h. AID 588436. 350,000 tested, 0.16% active. activation, % at 18.7 µM; in the data active = activation mostly above about 9.7%, no sharp cut-off; inconclusive = no clear call, values can overlap the other calls; inactive = mostly below about 3.7%
BoNT-A LC inh2 – BoNT A light chain protease inhibition. multiplex microsphere protease substrate cleavage, flow cytometry. inhibition, % at 10 µM. 360,000 tested, 0.17% active. AID 588499; also: plate controls were buffer without enzyme for full effect and enzyme alone for no effect
Anthrax LF prot – anthrax lethal factor protease inhibition | P15917 | inhibition, % at 10 µM | 360,000 tested, 0.12% active | AID 588501 | multiplex microsphere protease cleavage assay, LF; also: plate controls were buffer without enzyme for full effect and enzyme alone for no effect
Bead autofluor – flagged as autofluorescent in microsphere protease counterscreen; compound autofluorescence counterscreen, microsphere flow cytometry; active compounds read high; fluorescence intensity (concentration not given with the values); 360,000 tested, 3.1% active; in the data active = fluorescence intensity above about 16000; inconclusive = no clear call, values can overlap the other calls
BoNT F protease – BoNT F light chain protease inhibition; Multiplex microsphere protease cleavage assay, flow cytometry; inhibition, % at 10 µM; 360,000 tested, 0.22% active; in the data active = inhibition above about 35%, passing the limit was not always enough; inconclusive = no clear call, values can overlap the other calls; also: plate controls were buffer without enzyme for full effect and enzyme alone for no effect
* marks the source's active call; other numbers are inactive results; i = inactive; ? = inconclusive; . = not tested or not shown; + = active, no number. Shown are actives, neighbours in structure and some others; about 3.9% of the full set was active somewhere. Rule as the data show it, unless noted: active = inhibition above about 30%; inconclusive = no clear call, values can overlap the other calls; inactive = below that.

SMILES	MazEF act	BH1578 lux ind	BoNT-A LC inh2	Anthrax LF prot	Bead autofluor	BoNT F protease
CS(=O)(=O)N(CC(=O)N1CCCC1)c1cc(Cl)c(Cl)cc1Cl	0	i	3	-2	22315*	2
CCOc1ccc(S(=O)(=O)Nc2ccc(C(=O)NCCCN3CCOCC3)cc2)cc1	3	i	-1	-1	5011	2
COc1ccc2c(c1)C(O)C(CO)C(C(=O)O)C2 (stereo not given)	-1	.	0	-5	3002	-10
CCCNc1cc(C)oc(=O)c1C(=O)CC	4	0	0	0	2173	0
CCCCN1C(=O)NC(=O)C2(Cc3ccccc3N3CCOCC32)C1=O (stereo not given)	-10	-4	3	-5	8997	14
CC1CCN(S(=O)(=O)c2ccc(NC(=O)Cc3cccs3)cc2)CC1	-4	i	2	-3	20322*	1
CCOC(=O)C[N+]1(C)CCN(C(C)=O)CC1	1	0	0	-4	4203	-1
N#C/C(=C\C=C\c1ccccc1)C(=O)Nc1ccccc1	-2	-3	0	1	2676	-1
O=C(N=Nc1c(O)[nH]c2ccc(Br)cc12)c1ccccc1-n1cccc1	9	0	-3	-7	24096*	-8
O=C(Nc1cccnc1)c1ccc2c(c1)C(=O)N(Cc1cccnc1)C2=O	3	i	0	-1	23004*	-2
Cc1ccc2ncc([N+](=O)[O-])n2c1	-1	i	3	-1	21684*	4
CC(=O)c1ccc(NC(=O)c2cccs2)cc1	-4	-2	0	1	8908	-3
COc1ccccc1N1CCN(CC(=O)Nc2cc(C)nn2-c2nc(C)cc(C)n2)CC1	-6	-2	1	-3	4228	2
CN(N=Nc1cccc([N+](=O)[O-])c1)c1ccccc1	10	i	-1	2	4156	-16
CCN(CC)C(=O)C1=C(C)N(CCCOC)C(=O)C(CC(=O)NCCCCc2ccccc2)C1 (stereo not given)	2	0	0	1	3251	-6
O=C(Nc1nnc([C@@H]2C[C@H](O)[C@@H](CO)O2)s1)Nc1ccccc1Oc1ccccc1	.	0	0	-4	3365	-12
Clc1ccccc1Cn1nnc2c(N3CCCC3)ncnc21	0	0	-1	-2	23668*	-2
O=C(NCc1ccc(F)cc1)c1cc(C2CCCCN2C(=O)CCCc2ccccc2)on1 (stereo not given)	.	-5	0	0	3955	2
CCOC(=O)C(Cc1ccccc1)NC(=O)Cn1nnc(-c2ccccc2)n1 (stereo not given)	4	5	-3	4	20857*	-2
C=CCNCCCCOc1ccc(Br)cc1C	1	0	2	-1	2515	-4
O=C(NCN1CCc2ccccc2C1)c1ccccc1	4	i	-2	-1	17046*	-6
CCN(CC)c1ccc(C=N/C(C#N)=C(\N)C#N)cc1	-124	i	4	-4	17577*	-8
COc1ccc(/C=N/Nc2ncccc2[N+](=O)[O-])c(OC)c1	-4	0	0	-10	3893	-1
Cc1nnc(NC(=O)CSc2nnc(C(C)NC(=O)c3ccccc3F)n2C)s1 (stereo not given)	3	-4	0	-3	3473	24
COC(=O)c1ccccc1NS(=O)(=O)c1ccc(F)cc1	-4	i	?	-6	20259*	2
SMILES	MazEF act	BH1578 lux ind	BoNT-A LC inh2	Anthrax LF prot	Bead autofluor	BoNT F protease
NS(=O)(=O)c1ccc(NC(=O)CSC2CCCCC2)cc1	8	-11	-1	-2	9047	-4
COc1ccc(-c2nnn(CCc3nn[nH]n3)n2)cc1OC	2	i	1	-1	21931*	1
CCOC(=O)c1cc2c(=O)n3ccccc3nc2n(C(C)C)c1=NC(=O)c1c(-c2c(F)cccc2Cl)noc1C	-6	0	71*	34*	2502	24
CCc1ccccc1Nc1nc(N)nc(COC(=O)c2cccn2C)n1	-3	0	-1	0	21076*	-5
Cc1ccnc(N2CCCC(C(=O)Nc3nnc(C)s3)C2)n1 (stereo not given)	4	0	0	-3	10963	-3
CCOC(=O)Cn1c(-c2ccc(Cl)nc2)nc2ccccc21	-4	1	-1	2	22764*	-1
Cc1c(NS(=O)(=O)N2CCCC2)c(=O)n(-c2ccccc2)n1C	-9	i	1	-2	22285*	4
COc1ccc(CNC(=O)c2cc3c(=O)n4ccccc4nc3n(Cc3cccnc3)c2=N)cc1	557*	4	4	4	8731	2
CC1(C)CC(=O)C(C=NCCN2CCN(CC(=O)Nc3ccc(F)cc3)CC2)=C(O)C1	0	0	1	1	6043	-7
Cc1nc(C(F)(F)F)c(C(=O)NC(=O)Nc2ccc(OC(F)(F)F)cc2)s1	4	0	1	-2	7646	8
CCCc1nc2oc3c(NCC4CCCO4)ncnc3c2c2c1COC(C)(C)C2 (stereo not given)	7	i	1	1	22258*	0
CNc1nc(SCc2ccccc2)nc(N2CCOCC2)n1	-5	0	-1	-3	11491	-9
CC1(C)CC(=O)C(C=NCCN2CCN(C(=S)Nc3ccc(F)cc3)CC2)=C(O)C1	-4	0	?	-6	16455*	-5
CCOc1ccc(S(=O)(=O)NN)cc1	50*	i	0	-3	3874	-2
CCc1nc2oc3ccccc3c(=O)c2c(=O)n1Cc1ccccc1	2	0	-1	-4	3211	-2
Cc1cc(C(F)(F)F)n(-c2nc(C(=O)Nc3cccnc3)cs2)n1	-1	-3	0	4	4400	6
CC(C)N(C(C)C)S(=O)(=O)c1ccc(NC(=O)c2cnccn2)cc1	2	0	-3	15	4071	?
COc1ccc(N(C(=O)c2ccco2)S(=O)(=O)c2cc(Cl)c(Cl)cc2Cl)cc1	-9	i	-1	-6	23813*	-6
O=C(Cn1cnc2ccccc2c1=O)OCCCCN1C(=O)c2ccccc2C1=O	1	i	-2	-4	23990*	-5
NS(=O)(=O)c1ccc(-c2ccc(/C=C3\SC(=S)N(C4CCS(=O)(=O)C4)C3=O)o2)cc1 (stereo not given)	-35	i	65*	46*	4298	19
O=C(c1cnc2ccccn2c1=O)N1CCCc2ccccc21	-4	0	9	-6	17332*	10
N#Cc1c(C(F)(F)F)cc(-c2ccccc2)nc1SCCN1CCOCC1	-19	0	0	-1	11081	-2
Cc1ccc2c(C)nc(Nc3nc(CSc4nnc(C)s4)cc(=O)[nH]3)nc2c1	96*	0	0	-7	11178	-4
CCCOC(=O)c1ccc(NC(=O)CCOc2ccccc2)cc1	-1	0	-1	0	9883	-8
CC(NC(=O)c1ccc([N+](=O)[O-])o1)C12CC3CC(CC(C3)C1)C2 (stereo not given)	5	0	-1	-3	5230	-5
